Results as given in ChEMBL document CHEMBL3988442, “University of Dundee, Small-Polar-MMV Screening Library” (2021).
Hit rate of the full screen: of about 48,000 compounds, about 13,000 (27%) showed an effect of 50% or more. The list shows a part of the results.

tested on: Wolbachia pipientis; test: Anti-Wolbachia Cell-Based Screen; format: functional; design: scale not given: in the data most compounds retested in dose-response had high values; settings: 5 µM

Row | Structure (SMILES) | Percent Effect
1 | CCn1ccnc1CN1CCCN(C(=O)C2(C#N)CCCCC2)CC1 | -5.352%
2 | O=C(N1CCOCC1)[C@@]12CCO[C@@H]1CCN(Cc1cccc(F)c1)C2.O=C(O)C(F)(F)F | 102.7%
3 | c1ccc2c(c1)OCCCC2NCc1nnc2n1CCCCC2 (configuration not stated) | -26%
4 | CC(C)C1CN(C(=O)c2cc(=O)[nH]c(=O)[nH]2)CCC(=O)N1CC1CC1 (configuration not stated) | 7.498%
5 | CCc1nccn1C1CCCN(C(=O)c2cnn(C)c2C2CC2)C1 (configuration not stated) | 0.8841%
6 | Cc1cc(NCC2CCCO2)cc(=O)n1C (configuration not stated) | 135.4%
7 | Cc1cc(N(C)C)cc(C2CCN(S(=O)(=O)c3cccs3)C2)n1 (configuration not stated) | 93.47%
8 | CN(C)S(=O)(=O)N1CCCC1CC(=O)c1cccs1 (configuration not stated) | -13.45%
9 | Cc1ccc(N2CCN(C(=O)C(O)c3cccc(Cl)c3)CC2=O)cc1 (configuration not stated) | -0.06478%
10 | CN(C)C(=O)NCc1nnn2c1CN(CC1CCOCC1)CCC2.O=C(O)C(F)(F)F | 4.127%
11 | Fc1ccccc1CN1CCC(c2n[nH]c(C3CC3)n2)CC1 | -0.8499%
12 | CSCC1CCCN(c2ncnc3oc(C)nc23)C1 (configuration not stated) | 100.1%
13 | Cn1ccnc1C(=O)N[C@@H]1CN(Cc2cccs2)[C@@H]2CCCO[C@@H]21.O=C(O)C(F)(F)F | -0.1124%
14 | O=C(COc1ccccc1)N1CCC[C@]2(C[C@@H](OCC3CC3)CO2)C1 | 18.43%
15 | Cc1ccc(C(=O)NCC(O)c2ccc(F)c(F)c2)c(=O)[nH]1 (configuration not stated) | -52.3%
16 | CC(C)=CCN1CCN(CCCc2ccccc2)[C@H]2CS(=O)(=O)C[C@H]21 | -6.821%
17 | COC(=O)c1ccc(Cl)c(S(=O)(=O)Nc2ccc(F)c(C(N)=O)c2)c1 | -0.6488%
18 | Cn1cc(N2CCN(c3ccc(C#N)c(Cl)c3)CC2=O)cn1 | -30.5%
19 | Cc1cc(N(C)C)nc(C2(C)CCNCC2)n1 | 87.74%
20 | CO[C@H]1CN(Cc2cccc(C#N)c2)[C@@H]2COC[C@H]12.O=C(O)C(F)(F)F | -6.68%
21 | CCOCc1ncn2c1CN(C(=O)Nc1ccccc1)CC2 | 106.5%
22 | O=c1[nH]nc(SCC2CCCO2)n1C1CC1 (configuration not stated) | -2.947%
23 | CC(C)(C)c1ncc(C(=O)NCCNC(=O)c2ccccc2)s1 | 3.571%

Row | Structure (SMILES) | Percent Effect
24 | Cc1occc1C(=O)NCC(=O)N1CCC(COc2ccccc2)CC1 | 1.262%
25 | COc1ccccc1CC1CCCN(CC(N)=O)C1 (configuration not stated) | -5.386%
26 | Cc1nc(N2CC[C@@H](NC(=O)c3cnccn3)[C@H](O)C2)c2ccsc2n1 | 4.294%
27 | Cc1ccc(N2CC3(CCN(S(=O)(=O)C4CC4)C3)C2)nn1 | -11.71%
28 | Cn1ccnc1-c1nc(NC2CCCC2)ncc1-c1cccc(F)c1 | 77.55%
29 | CNC(=O)CNC1CC2(CCN(c3ncccn3)CC2)c2ccccc21.O=C(O)C(F)(F)F.O=C(O)C(F)(F)F (configuration not stated) | -16.8%
30 | CCOCCNC(=O)c1cc(Br)c2c(c1)OCCO2 | -10.75%
31 | CCC(=O)N(CC(N)=O)Cc1cccc(Oc2ccccc2)c1 | 9.242%
32 | COc1ccc(/C=C/CN2C[C@H]3CC[C@@H]2CN(S(=O)(=O)N(C)C)C3)cc1 | 13.82%
33 | CC(=O)N(C)CC(=O)Nc1ccc(C)cc1OCc1ccccc1 | 2.382%
34 | O=C(N1CCC(Oc2ccncc2)C1)C1(c2ccccc2F)CC1 (configuration not stated) | -11.14%
35 | CCN(C)CC(=O)N1CCC(c2cc(N3CCOCC3)nc(C)n2)CC1 | 25.94%
36 | COc1cc(C2(C(=O)N3CCCC(n4cncn4)C3)CC2)ccc1C (configuration not stated) | 127.9%
37 | CC(C)c1nc(CN(C)C(=O)CNS(=O)(=O)c2cccs2)no1 | -26.42%
38 | Cc1cc(C(C)NCCN2CCC(N(C)C)CC2)c(C)s1 (configuration not stated) | -5.987%
39 | COc1ccc(Nc2ncccc2C#N)cc1N1CCCC1=O | 9.755%
40 | Cc1cc(C[C@@H]2CCC[C@H]2NCc2ccc(C(F)(F)F)cc2)on1.O=C(O)CC(O)(CC(=O)O)C(=O)O | 113.9%
41 | c1cc(-c2n[nH]cc2-c2ccnc(N3CCCCCC3)n2)ccn1 | 91.97%
42 | CC(C)CN1C(=O)COC[C@@H]1[C@H](O)c1ccc(NC(=O)C2CC2)cc1 | -2.654%
43 | Cc1oc(C(=O)O)cc1S(=O)(=O)Nc1ccc(Cl)c(F)c1 | -4.199%
44 | Cc1noc(Cl)c1CC(=O)NCC(C)(O)c1ccc(F)cc1F (configuration not stated) | 5.104%
45 | Cc1nc2cc(C3CCN(Cc4cccc(F)c4F)C3)nn2c(O)c1C.O=C(O)CC(O)(CC(=O)O)C(=O)O (configuration not stated) | -10.9%
46 | O=C(C[C@@H]1COC[C@H]2CN(C3CCCC3)C[C@@H]12)NCc1cccnc1.O=C(O)C(F)(F)F.O=C(O)C(F)(F)F | 105.3%

Row | Structure (SMILES) | Percent Effect
47 | Cn1cc(C2CCCN2C(=O)COC2CCCCC2)cn1 (configuration not stated) | -3.38%
48 | CC[C@@H]1N(CC2CC2)CCC[C@]12CCC(=O)N2CCOC.O=C(O)C(F)(F)F | -7.54%
49 | COC(=O)NC1(C(=O)NCc2ccc(-c3ccn[nH]3)cc2)CCCC1 | -10.61%
50 | Cc1noc([C@@]23CCO[C@@H]2CCN(C(=O)c2cc(C)on2)C3)n1 | 4.569%
51 | CCNC(=O)[C@@H]1CCCN1[C@@H](C(=O)NC)c1ccccc1OC.Cl | 2.638%
52 | COC(=O)c1sccc1S(=O)(=O)N1CCC(Oc2cccc(C)n2)CC1 | -4.236%
53 | COCCO[C@H]1CCN(Cc2cccnc2)[C@H]1Cc1cccnc1.O=C(O)C(F)(F)F.O=C(O)C(F)(F)F.O=C(O)C(F)(F)F | 107.4%
54 | CCC(CNC1CCN(C(C)=O)CC1)Oc1cccc(C)c1 (configuration not stated) | 3.033%
55 | COc1ccc(C(=O)N2CC(=O)N(C3CCC3)CC(O)C2)cc1OC (configuration not stated) | 103.9%
56 | O=C(COC1CCOC1)N(CC(F)F)c1cccc(Cl)c1 (configuration not stated) | -1.811%
57 | CS(=O)(=O)N1CCC(c2cnc(-c3cn[nH]c3)cn2)CC1 | 122.9581%
58 | COc1cc(CN2CC[C@H](NC(C)=O)[C@@H](O)CC2)ccc1F | 106.7%
59 | CNCCNc1nccc(-c2cn(C)nc2C)n1 | 0.09563%
60 | O=C(O)c1ccccc1C1CCN(Cc2ccc(-c3cc[nH]n3)o2)C1 (configuration not stated) | 111.1%
61 | COc1ccc(-n2ccc(C(=O)N3CCN(C)CC3C)n2)cc1 (configuration not stated) | -4.695%
62 | COc1ccccc1CC1CCCN(CC(=O)N2CCOCC2)C1 (configuration not stated) | 1.243%
63 | Cc1ccccc1C(=O)N1CCCn2cnc(CN3CCCC3=O)c2C1 | 104.2%
64 | CC(=O)N1CCc2cc(C(=O)O)c(-c3ccsc3)nc2CC1.O=C(O)C(F)(F)F | -2.009%
65 | CN(C)C(CNS(=O)(=O)c1cc(F)ccc1F)c1cccn1C (configuration not stated) | 10.84%
66 | Cc1cc(C)nc(N2CCCC(c3cccc(-n4ccnc4)n3)C2)n1 (configuration not stated) | 122.3%
67 | F[C@@H]1CN(CC2CC2)C[C@@H]1OCc1nc2ccccc2[nH]1 | -1.846%
